Screening data (PubChem BioAssay)
F508del corr: CFTR F508del correction in bronchial cells; actives 0.36% (n = 350,000); activity (quench increase), % at 7.58 µM; CFBE cells, YFP halide quenching; stimulated with forskolin plus potentiator P3; % fluorescence drop versus neutral controls;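 active = mean added fluorescence quench of at least 8% versus neutral control, with both replicates also reaching 8%; inconclusive = only one of the mean or replicate conditions met; inactive = mean below 8% and not both replicates reaching 8%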;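 note: cells transiently co-express mutant CFTR-F508del with the halide-sensitive YFP; corrector assay measuring rescue of mutant channel to the surface after 24 h compound exposure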
RAD54 inh: inhibitors of human RAD54 branch migration. inhibition, % at 10.4 µM. RAD54 Holliday junction branch migration, FAM/BHQ fluorescence. Q92698. actives 0.14% (n = 360,000). AID 602329;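 active = mean normalized replicate activity at least 40 and at least half of replicates scoring 40 or more; inconclusive = only one of the two criteria met; inactive = mean below 40 and under half of replicates reaching 40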;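 note: 0% = median of neutral control wells and 100% = median of positive control wells; inhibitors cause a drop in the FAM fluorescence signal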
N-glyco inh: N-linked glycosylation inhibition | D54 ERlucT glycosylation luciferase reporter, 24 h; percent of 100 nM tunicamycin response | reporter increase, % at 12.5 µM | actives 0.23% (n = 360,000);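 active = mean luciferase reporter signal, scaled so untreated is 0 and the glycosylation-blocking control 100, at or above a set limit in every replicate; inconclusive = mean reaches the limit but not every replicate does; inactive = mean below the limit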;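 note: luciferase carries N-glycosylation sites so blocking glycosylation raises the light; 0% = median of neutral control wells and 100% = median of 100 nM tunicamycin wells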
dFosB act-1: activators of mouse delta FosB homodimer; activation, % at 25 µM; purified delta FosB, TAMRA-CDK5 oligo fluorescence polarization; percent of positive-control signal above neutral wells; actives 0.99% (n = 340,000); P13346; AID 493131;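 active = mean activation above about 17%, with every replicate also reaching it, limit read from the data, passing the limit was not always enough; inconclusive = only one of the two conditions met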
Target sequence (P13346 whole entry, looked up): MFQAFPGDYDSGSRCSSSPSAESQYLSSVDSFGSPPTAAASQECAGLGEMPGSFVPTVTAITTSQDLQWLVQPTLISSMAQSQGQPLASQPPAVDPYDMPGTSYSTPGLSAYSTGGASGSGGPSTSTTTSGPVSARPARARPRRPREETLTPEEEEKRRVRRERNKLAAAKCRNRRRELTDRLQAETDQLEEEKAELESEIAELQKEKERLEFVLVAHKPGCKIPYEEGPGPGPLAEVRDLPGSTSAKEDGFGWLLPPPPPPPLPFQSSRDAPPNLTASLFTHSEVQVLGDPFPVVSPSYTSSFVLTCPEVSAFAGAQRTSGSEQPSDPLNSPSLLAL
RAD52 anneal inh: RAD52 (human) annealing inhibition | inhibition, % at 18.7 µM | recombinant RAD52 DNA annealing, FRET fluorescence | actives 0.46% (n = 360,000) | AID 651710 | P43351;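 active = every replicate showing at least 50% inhibition; inconclusive = mean inhibition at least 50% but not in every replicate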
PvdQ inh: P. aeruginosa PvdQ acylase inhibition. purified PvdQ acylase, fluorescence plate reader. inhibition, % at 10 µM. actives 0.063% (n = 340,000); in the data active = inhibition above about 30%, passing the limit was not always enough; inconclusive = no clear call, values can overlap the other calls;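 note: 0% = vehicle neutral wells and 100% = reference inhibitor wells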
dFosB act-2: activators of mouse delta FosB homodimer DNA binding; 2,400 tested, under 10 active; purified delta FosB, TAMRA-CDK5 oligo fluorescence polarization; normalised: neutral wells 0, positive control 100; activation, % at 24.9 µM; shares compounds with dFosB act-1;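 active = highest replicate activation at or above 34% and every replicate reaching that threshold; inconclusive = meets only one of the two criteria; inactive = meets neither criterion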;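 note: higher polarization means more probe DNA bound by delta FosB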
Active calls of the source: *; i = inactive; ? = inconclusive; . = no result given. The list is not random: actives were taken first. Their share in the collection is about 1.5%.

SMILES | F508del corr | RAD54 inh | N-glyco inh | dFosB act-1 | RAD52 anneal inh | PvdQ inh | dFosB act-2
O=C(/C=C/c1ccccc1)Nc1ccc(Br)cn1 | 6 | . | 12 | 23* | -14 | -4 | 2
O=C(CNC(=O)c1cc(S(=O)(=O)N2CCCCC2)ccc1N1CCOCC1)Nc1ccc(F)c(F)c1 | -3 | . | 1 | 54* | -11 | 3 | 0
COc1ccc(CCNc2ccc(C(CC(N)=O)NC(=O)c3ccccc3)cc2[N+](=O)[O-])cc1 (stereo unspecified) | 2 | -5 | 0 | 32* | . | -12 | -2
CNc1nc(NCc2ccccc2)c2ccccc2n1 | -1 | -7 | 11 | 4 | 2 | -13 | .
COc1cc(C2c3cc4c(cc3OC(NNC(N)=O)C2C)OCO4)cc(OC)c1OC (stereo unspecified) | 1 | . | 7 | -6 | -1 | 17 | .
CCn1cc(/C=C/c2cc[n+](C)cc2)c2ccccc21 | 8 | -499 | -4 | -1 | i | -6 | .
COc1ccc(C(=O)Sc2ccc(Cl)cc2)cc1OC | . | -3 | 1 | 21* | . | 3 | -2
CCCNC(=O)N1C[C@@H](O)COC[C@H]2O[C@H](CC(=O)N[C@H]3CCN(Cc4ccccc4)C3)CC[C@@H]21 | -2 | -3 | . | . | -10 | . | .
CCN(CC)CCNc1ccnc2cc(Cl)ccc12 | 2 | 39 | 7 | 9 | 16 | -2 | .
Cc1noc(C)c1S(=O)(=O)N(C)C[C@H]1OCCCC[C@@H](C)Oc2ccc(NS(=O)(=O)c3ccc(F)cc3)cc2C(=O)N([C@@H](C)CO)C[C@H]1C | -1 | 9 | . | . | . | . | .
COc1cc(NC(=O)c2cc([N+](=O)[O-])ccc2NC(=O)CNCc2ccccn2)cc(OC)c1 | -2 | -5 | 8 | 35* | -16 | -9 | -1
CN(C)CCN(C(=O)c1ccc(Br)s1)c1nc2cc3c(cc2s1)OCCO3 | 2 | 27 | 3 | 19* | 10 | 2 | 2
O=C(N/N=C/c1ccccn1)c1cc(-c2ccc3ccccc3c2)n[nH]1 | . | . | 3 | 19* | -2 | -10 | 3
Cc1noc(C)c1NC(=O)N(C)C[C@@H]1OCCCC[C@H](C)Oc2ccc(NC(=O)Nc3ccc(C(F)(F)F)cc3)cc2C(=O)N([C@@H](C)CO)C[C@@H]1C | 2 | 23 | . | . | 24 | . | .
Cc1cc(C)c(NC(=O)CN2C(=O)NC(CCc3ccccc3)C2=O)c(C)c1 (stereo unspecified) | 1 | -9 | 1 | -7 | -14 | -9 | .
COCC(=O)N1C[C@@H]2[C@H](c3ccccc31)[C@H](CO)N2C(=O)C1CCCCC1 | 2 | 1 | . | . | -14 | . | .
C[C@@H](NC(=O)[C@@H]1[C@@H](CO)[C@@H]2Cn3c(cccc3=O)[C@H]1N2Cc1cccnc1)c1ccccc1 | 0 | -1 | . | . | -9 | . | .
Oc1ccc(C[C@H]2CNC(=S)N2CC2CCCN2C[C@H](Cc2ccccc2)N2C[C@H](Cc3ccc(O)cc3)N(CCc3ccccc3)C2=S)cc1 (stereo partly specified) | 0 | 5 | -5 | 67* | -72 | 5 | 1
COc1ccc(NC(=O)CSc2nc3scc(C)c3c(=O)[nH]2)cc1 | 2 | 5 | . | 11 | -14 | -7 | .
CN1CCCC1CCNS(=O)(=O)c1ccc(Br)cc1 (stereo unspecified) | . | -7 | 2 | 6 | . | -13 | .
NS(=O)(=O)c1ccc(CNC(=O)c2cc(-c3cccnc3)nc3ccc(Cl)cc23)cc1 | 1 | -2 | 5 | 15 | 0 | -9 | .
COC(=O)C[C@H]1C[C@H]2c3cc(NC(=O)Nc4ccc(F)cc4)ccc3O[C@H]2[C@H](CO)O1 | 1 | -11 | . | . | . | . | .
O=C(NCc1ccco1)c1ccc2c(=O)n(-c3ccccc3)c(=O)n(Cc3cccc(F)c3)c2c1 | -3 | -2 | -5 | 47* | -33 | 5 | -1
CCN(CC)C(=S)SCC(=O)c1ccccc1 | . | -6 | -7 | 4 | . | 4 | .
O=C(C[C@@H]1CC[C@@H]2[C@H](COC[C@@H](O)CN2C(=O)Nc2cccc(Cl)c2)O1)NCC1CCCCC1 | 1 | 4 | . | . | 21 | . | .
SMILES | F508del corr | RAD54 inh | N-glyco inh | dFosB act-1 | RAD52 anneal inh | PvdQ inh | dFosB act-2
COCCN(C(=O)COc1ccccc1)c1nnc(-c2cccnc2)s1 | . | -10 | 1 | 32* | . | 1 | 7
CCOc1ccc(Nc2nc(NCC3CCCO3)c3ccccc3n2)cc1 (stereo unspecified) | -2 | . | -8 | ? | 10 | -5 | .
CCc1nonc1NC(=O)c1oc2ccc(F)cc2c1C | 2 | -16 | 1 | 35* | -9 | -5 | 1
C=CCn1c(SCC(=O)Nc2ncc(Cc3ccc(Br)cc3)s2)nnc1-c1ccncc1 | -1 | -14 | -1 | 37* | -17 | -20 | 5
Cc1ccc(S(=O)(=O)N(C)C[C@H]2OCCCC[C@@H](C)Oc3ccc(NS(=O)(=O)c4cn(C)cn4)cc3C(=O)N([C@@H](C)CO)C[C@@H]2C)cc1 | 1 | -7 | . | . | 19 | . | .
COc1cccc(C(=O)Nc2ccc3c(c2)C(=O)NC3=O)c1 | 2 | -7 | 1 | 23* | 0 | -18 | 3
O=C(Cn1cnc2c(nnn2-c2cccc(Cl)c2)c1=O)NCc1ccccc1 | -1 | 12 | 2 | 68* | -20 | -7 | 1
O=C(Cn1cnc2sc(-c3ccccc3)cc2c1=O)NCc1ccccc1 | . | -5 | 15 | 32* | . | -8 | 5
CNS(=O)(=O)c1ccc(NC(=O)c2cc(-c3ccncc3)nc3ccc(Cl)cc23)cc1 | 1 | -2 | 4 | 69* | -19 | -8 | -1
C[C@H](CO)N1C[C@H](C)[C@@H](CN(C)C(=O)C2CCCCC2)Oc2ncc(C#CC3CCCC3)cc2C1=O | 2 | -4 | . | . | 21 | . | .
Cc1ccc(CNC(=O)c2ccc(NC(=O)CCS(=O)(=O)c3cccs3)cc2)cc1 | . | 8 | -2 | 20* | . | 7 | 3
CCC(=O)N1[C@H](CO)[C@@H]2c3ccccc3N(C(=O)c3cnccn3)C[C@@H]21 | -2 | -6 | . | . | -21 | . | .
O=C(Cn1c(=O)oc2cc(S(=O)(=O)N3CCCC3)ccc21)N1CCN(c2ccccc2)CC1 | -1 | 1 | -2 | 4 | -14 | -5 | .
COc1ccc(C)cc1NC(=O)CCC(=O)Nc1nnc(C2CCCCC2)s1 | 2 | -4 | 3 | 40* | -12 | -10 | -8
Cc1ccc(-c2ccc3c(c2)O[C@@H](CN(C)Cc2ccncc2)[C@H](C)CN([C@H](C)CO)S3(=O)=O)cc1 | 6 | 2 | . | . | 14 | . | .
Cc1cccc(C(=O)Oc2ccc(/C=N/NC(=O)c3ccc(O)cc3)cc2)c1 | -2 | -12 | -1 | 34* | -7 | -11 | 1
